NR0B1 inh – NR0B1 (DAX1) inhibition. P51843. HEK293 Gal4-DAX1 luciferase reporter, luminescence. inhibition, % at 6.75 µM. 0.99% of 340,000 active;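 active means inhibition above the mean over all tested compounds plus 3 SD, cut at about 4.2% in these data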;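 further: inhibition shows as a rise in luminescence from relieved DAX1 repression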
HSF1 inhib – HSF1 inhibition. NIH3T3-HGL HSE-luciferase, MG132-induced, luminescence 8 h; hits give low values. activity change, negative = inhibition, % at 7.5 µM (by protocol). 0.77% of 300,000 active;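 active means more than half of replicate wells show activity change below -50%, luminescence cut by over half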;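 further: luciferase reports HSF-1 transcriptional activity via heat shock element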
AHR act – activates the human aryl hydrocarbon receptor | 2.5% of 320,000 active | P35869 | AHR-responsive luciferase reporter cells, luminescence | activation, % at 5 µM; in the data active means activation above about 47%
Target sequence (P35869 whole entry, looked up): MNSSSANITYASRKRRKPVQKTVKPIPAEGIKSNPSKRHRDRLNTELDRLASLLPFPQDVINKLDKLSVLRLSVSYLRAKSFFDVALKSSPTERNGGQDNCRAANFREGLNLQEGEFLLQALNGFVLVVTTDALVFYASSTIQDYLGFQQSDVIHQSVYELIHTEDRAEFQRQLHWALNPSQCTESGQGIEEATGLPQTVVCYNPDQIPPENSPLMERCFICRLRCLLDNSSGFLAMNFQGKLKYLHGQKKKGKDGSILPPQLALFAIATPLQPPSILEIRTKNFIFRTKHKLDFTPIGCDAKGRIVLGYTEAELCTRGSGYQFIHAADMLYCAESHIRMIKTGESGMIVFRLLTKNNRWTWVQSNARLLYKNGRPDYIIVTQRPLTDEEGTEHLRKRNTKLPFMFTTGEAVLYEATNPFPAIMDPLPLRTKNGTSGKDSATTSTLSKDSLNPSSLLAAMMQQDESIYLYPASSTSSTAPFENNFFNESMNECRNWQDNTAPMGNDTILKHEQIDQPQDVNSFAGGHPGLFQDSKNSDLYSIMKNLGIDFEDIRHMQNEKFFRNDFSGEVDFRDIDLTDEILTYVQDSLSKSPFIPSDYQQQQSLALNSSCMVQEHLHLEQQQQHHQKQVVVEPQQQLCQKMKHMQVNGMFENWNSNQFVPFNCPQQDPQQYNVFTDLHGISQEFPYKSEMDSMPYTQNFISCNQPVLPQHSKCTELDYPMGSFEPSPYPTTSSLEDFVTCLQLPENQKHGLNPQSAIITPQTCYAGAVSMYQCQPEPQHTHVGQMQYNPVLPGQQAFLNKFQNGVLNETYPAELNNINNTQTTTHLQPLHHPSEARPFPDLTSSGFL
HSF-1 act – increases HSF-1 driven luciferase reporter signal | NIH3T3-HGL HSF-1 luciferase reporter, MG132, 8 h; 100% = twice DMSO control signal | activation, % at 9 µM | 1.7% of 300,000 active | AID 504408;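 active means mean replicate activation of at least 50% with a set share of replicates each reaching 50%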
GAA850 FXN act – frataxin GAA850 promoter activation; HEK293 lucGAA850 FXN promoter luciferase reporter, 24 h; percent of 10 µM SAHA response; activation, % at 6 µM; 0.56% of 360,000 active;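 active means activation above the average of all compounds screened plus 3 SD, cutoff fixed separately per campaign, cut at about 7.5% in these data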
A number is an active result; i = inactive; nt = not tested or not shown. Sampled rows, rich in hits. Any-hit rate of the full collection: about 5.4%.

SMILES	NR0B1 inh	HSF1 inhib	AHR act	HSF-1 act	GAA850 FXN act
Cc1ccc(C)c(N(C)C(=O)COc2cc(=O)n(C)c3ccccc23)c1	4.8	i	i	i	i
CCCSc1nnc2nc3c(nn12)c1ccccc1n3C	i	i	49.9	i	i
COc1ccc(NC(=S)N(CCO)Cc2cc3c(C)cc(C)cc3[nH]c2=O)cc1	i	i	59	i	i
Cc1ccc(NC(=S)NC2CCN(Cc3ccccc3)CC2)cc1C	i	i	i	i	i
Cc1ccccc1-n1c(SCc2ccccn2)nc2n[nH]c(C)c2c1=N	i	i	66	i	i
COCOCCn1cc(CN2CCS(=O)(=O)N(Cc3ccc(-c4ccc(OC)c(OC)c4)cc3)C(CC(C)C)C2=O)nn1 (centres undefined)	i	nt	nt	nt	i
CCNC(=O)C1(C)CCCN(Cc2csc(-c3ccccc3)n2)C1 (centres undefined)	nt	nt	nt	nt	i
O=C(COC(=O)CN1C(=O)c2ccccc2C1=O)Nc1ccccc1C(F)(F)F	i	nt	nt	nt	i
O=C1C(Cc2ccccc2O)NC(=S)N1c1ccccc1 (centres undefined)	i	i	i	i	i
Nc1ccc(-c2nc3cc([N+](=O)[O-])ccc3o2)cc1	5.7	i	i	58.2	i
COc1cc(C(=O)NCc2cccc(Cl)c2)ccc1OCC(=O)N1CCOCC1	i	i	i	i	i
O=C(O)c1ccc2c(c1)S(=O)(=O)N=C1CCCCCN12	5.1	i	i	i	i
O=C(NNC(=O)c1ccc(S(=O)(=O)N2CCCC2)cc1)c1ccc(Br)cc1	i	nt	nt	nt	i
c1ccc(-c2cc(-c3ccccc3)on2)cc1	i	i	i	i	i
Cc1ccc2c(c1)sc(=NC(=O)c1cccs1)n2C	i	i	56	i	i
O=C(N/N=C/c1cccc(C(F)(F)F)c1)c1ccc(O)cc1	i	-74.5	i	i	i
COc1cccc(-c2nn(C)c3sc(C(=O)NCCCN(C)Cc4ccccc4)cc23)c1	i	i	i	i	i
OC(COc1c(F)cc(Br)cc1F)CN1CCOCC1 (centres undefined)	i	i	i	i	i
CCCCN(C(C)=O)C1CC(=O)N(c2ccc(OCCC)cc2)C1=O (centres undefined)	8.6	i	i	i	i
COc1ccc(C(=O)N=c2sc3ccccc3n2C)cc1	4.7	i	i	i	i
CCc1ccccc1-n1ncc(C(=O)Nc2ccccc2OC)c1C	i	i	i	i	i
Oc1ccc(C[C@H]2CNC(=S)N2CC2CCCN2C[C@H](Cc2ccc(O)cc2)N2C[C@H](Cc3ccccc3)N(CCc3ccccc3)C2=S)cc1 (some centres undefined)	i	nt	nt	nt	i
Brc1ccccc1-c1nc2c3ccccc3ncn2n1	i	nt	66	nt	i
CCCCN(C)CCCNC(=O)Cn1cc2c(n1)-c1c(oc(C(=O)N3CCCC3)c1C)CC2	i	nt	nt	nt	i
Cc1cc(=O)[nH]c2cc(O)ccc12	i	i	i	i	i
SMILES	NR0B1 inh	HSF1 inhib	AHR act	HSF-1 act	GAA850 FXN act
Cc1cc(N2CCN(C)CC2)n2nc(-c3ccc(Cl)cc3)nc2n1	i	i	i	i	i
CCOC(=O)C1=C(Cc2ccc(Cl)cc2)C(=O)c2ccccc2C1=O	i	nt	86	nt	i
Cc1ccccc1Nc1cc2ccccc2c(=O)[nH]1	i	i	i	i	i
Nc1nc(CSC(=S)N2CCCCC2)nc(Nc2ccccc2)n1	i	-81	i	i	i
C=C(CO)C1Cc2cc(C(C)=O)ccc2O1 (centres undefined)	4.3	i	i	i	i
Cc1ccn2c(NC3CCCCC3)c(C)nc2c1	5.1	i	i	i	i
CCOc1cc(C(=O)Nc2cccc(OCC(=O)N3CCOCC3)c2)cc(OCC)c1OCC	i	i	i	i	i
CC1(C)C(=O)Nc2ccccc2N1C(=O)Cn1ncc(Cl)c(Cl)c1=O	i	i	i	54.0	i
CCc1cccc(NC(=O)CC2Oc3ccccc3NC2=O)c1 (centres undefined)	i	i	i	i	i
CCc1ccccc1NC(=O)c1ccc(NCCc2ccccc2)c([N+](=O)[O-])c1	4.4	i	i	i	i
Cc1ccc2oc(-c3cccc(NC(=S)NC(=O)c4cccs4)c3)nc2c1	i	i	i	i	i
COC(=O)c1cccc(NC(=O)CCN2C(=O)NC(C)(C)C2=O)c1	i	nt	nt	nt	i
COc1cccc(C(=O)NC(=S)NCc2ccco2)c1	i	i	i	i	i

From PubChem BioAssay
